In the supplement of paper PMC11732987, “Enantioselective OTUD7B fragment discovery through chemoproteomics screening and high-throughput optimisation” (Communications Chemistry, 2025):

Legend:
Assay in all cases: log2 ratio of Biotin-Ahx-Ub-VS probe labelling (fragment/DMSO); higher = less target engagement (more negative = stronger competition), active = hit call of the paper (q ≤ 0.05, log2 ratio ≤ -1)
Settings in all cases: compound concentration: 200 uM; treatment time: 3 h
[1] = target: USP34 (UniProt Q70CQ2)
Chain of USP34 (Q70CQ2 whole entry, the tested form may be a part): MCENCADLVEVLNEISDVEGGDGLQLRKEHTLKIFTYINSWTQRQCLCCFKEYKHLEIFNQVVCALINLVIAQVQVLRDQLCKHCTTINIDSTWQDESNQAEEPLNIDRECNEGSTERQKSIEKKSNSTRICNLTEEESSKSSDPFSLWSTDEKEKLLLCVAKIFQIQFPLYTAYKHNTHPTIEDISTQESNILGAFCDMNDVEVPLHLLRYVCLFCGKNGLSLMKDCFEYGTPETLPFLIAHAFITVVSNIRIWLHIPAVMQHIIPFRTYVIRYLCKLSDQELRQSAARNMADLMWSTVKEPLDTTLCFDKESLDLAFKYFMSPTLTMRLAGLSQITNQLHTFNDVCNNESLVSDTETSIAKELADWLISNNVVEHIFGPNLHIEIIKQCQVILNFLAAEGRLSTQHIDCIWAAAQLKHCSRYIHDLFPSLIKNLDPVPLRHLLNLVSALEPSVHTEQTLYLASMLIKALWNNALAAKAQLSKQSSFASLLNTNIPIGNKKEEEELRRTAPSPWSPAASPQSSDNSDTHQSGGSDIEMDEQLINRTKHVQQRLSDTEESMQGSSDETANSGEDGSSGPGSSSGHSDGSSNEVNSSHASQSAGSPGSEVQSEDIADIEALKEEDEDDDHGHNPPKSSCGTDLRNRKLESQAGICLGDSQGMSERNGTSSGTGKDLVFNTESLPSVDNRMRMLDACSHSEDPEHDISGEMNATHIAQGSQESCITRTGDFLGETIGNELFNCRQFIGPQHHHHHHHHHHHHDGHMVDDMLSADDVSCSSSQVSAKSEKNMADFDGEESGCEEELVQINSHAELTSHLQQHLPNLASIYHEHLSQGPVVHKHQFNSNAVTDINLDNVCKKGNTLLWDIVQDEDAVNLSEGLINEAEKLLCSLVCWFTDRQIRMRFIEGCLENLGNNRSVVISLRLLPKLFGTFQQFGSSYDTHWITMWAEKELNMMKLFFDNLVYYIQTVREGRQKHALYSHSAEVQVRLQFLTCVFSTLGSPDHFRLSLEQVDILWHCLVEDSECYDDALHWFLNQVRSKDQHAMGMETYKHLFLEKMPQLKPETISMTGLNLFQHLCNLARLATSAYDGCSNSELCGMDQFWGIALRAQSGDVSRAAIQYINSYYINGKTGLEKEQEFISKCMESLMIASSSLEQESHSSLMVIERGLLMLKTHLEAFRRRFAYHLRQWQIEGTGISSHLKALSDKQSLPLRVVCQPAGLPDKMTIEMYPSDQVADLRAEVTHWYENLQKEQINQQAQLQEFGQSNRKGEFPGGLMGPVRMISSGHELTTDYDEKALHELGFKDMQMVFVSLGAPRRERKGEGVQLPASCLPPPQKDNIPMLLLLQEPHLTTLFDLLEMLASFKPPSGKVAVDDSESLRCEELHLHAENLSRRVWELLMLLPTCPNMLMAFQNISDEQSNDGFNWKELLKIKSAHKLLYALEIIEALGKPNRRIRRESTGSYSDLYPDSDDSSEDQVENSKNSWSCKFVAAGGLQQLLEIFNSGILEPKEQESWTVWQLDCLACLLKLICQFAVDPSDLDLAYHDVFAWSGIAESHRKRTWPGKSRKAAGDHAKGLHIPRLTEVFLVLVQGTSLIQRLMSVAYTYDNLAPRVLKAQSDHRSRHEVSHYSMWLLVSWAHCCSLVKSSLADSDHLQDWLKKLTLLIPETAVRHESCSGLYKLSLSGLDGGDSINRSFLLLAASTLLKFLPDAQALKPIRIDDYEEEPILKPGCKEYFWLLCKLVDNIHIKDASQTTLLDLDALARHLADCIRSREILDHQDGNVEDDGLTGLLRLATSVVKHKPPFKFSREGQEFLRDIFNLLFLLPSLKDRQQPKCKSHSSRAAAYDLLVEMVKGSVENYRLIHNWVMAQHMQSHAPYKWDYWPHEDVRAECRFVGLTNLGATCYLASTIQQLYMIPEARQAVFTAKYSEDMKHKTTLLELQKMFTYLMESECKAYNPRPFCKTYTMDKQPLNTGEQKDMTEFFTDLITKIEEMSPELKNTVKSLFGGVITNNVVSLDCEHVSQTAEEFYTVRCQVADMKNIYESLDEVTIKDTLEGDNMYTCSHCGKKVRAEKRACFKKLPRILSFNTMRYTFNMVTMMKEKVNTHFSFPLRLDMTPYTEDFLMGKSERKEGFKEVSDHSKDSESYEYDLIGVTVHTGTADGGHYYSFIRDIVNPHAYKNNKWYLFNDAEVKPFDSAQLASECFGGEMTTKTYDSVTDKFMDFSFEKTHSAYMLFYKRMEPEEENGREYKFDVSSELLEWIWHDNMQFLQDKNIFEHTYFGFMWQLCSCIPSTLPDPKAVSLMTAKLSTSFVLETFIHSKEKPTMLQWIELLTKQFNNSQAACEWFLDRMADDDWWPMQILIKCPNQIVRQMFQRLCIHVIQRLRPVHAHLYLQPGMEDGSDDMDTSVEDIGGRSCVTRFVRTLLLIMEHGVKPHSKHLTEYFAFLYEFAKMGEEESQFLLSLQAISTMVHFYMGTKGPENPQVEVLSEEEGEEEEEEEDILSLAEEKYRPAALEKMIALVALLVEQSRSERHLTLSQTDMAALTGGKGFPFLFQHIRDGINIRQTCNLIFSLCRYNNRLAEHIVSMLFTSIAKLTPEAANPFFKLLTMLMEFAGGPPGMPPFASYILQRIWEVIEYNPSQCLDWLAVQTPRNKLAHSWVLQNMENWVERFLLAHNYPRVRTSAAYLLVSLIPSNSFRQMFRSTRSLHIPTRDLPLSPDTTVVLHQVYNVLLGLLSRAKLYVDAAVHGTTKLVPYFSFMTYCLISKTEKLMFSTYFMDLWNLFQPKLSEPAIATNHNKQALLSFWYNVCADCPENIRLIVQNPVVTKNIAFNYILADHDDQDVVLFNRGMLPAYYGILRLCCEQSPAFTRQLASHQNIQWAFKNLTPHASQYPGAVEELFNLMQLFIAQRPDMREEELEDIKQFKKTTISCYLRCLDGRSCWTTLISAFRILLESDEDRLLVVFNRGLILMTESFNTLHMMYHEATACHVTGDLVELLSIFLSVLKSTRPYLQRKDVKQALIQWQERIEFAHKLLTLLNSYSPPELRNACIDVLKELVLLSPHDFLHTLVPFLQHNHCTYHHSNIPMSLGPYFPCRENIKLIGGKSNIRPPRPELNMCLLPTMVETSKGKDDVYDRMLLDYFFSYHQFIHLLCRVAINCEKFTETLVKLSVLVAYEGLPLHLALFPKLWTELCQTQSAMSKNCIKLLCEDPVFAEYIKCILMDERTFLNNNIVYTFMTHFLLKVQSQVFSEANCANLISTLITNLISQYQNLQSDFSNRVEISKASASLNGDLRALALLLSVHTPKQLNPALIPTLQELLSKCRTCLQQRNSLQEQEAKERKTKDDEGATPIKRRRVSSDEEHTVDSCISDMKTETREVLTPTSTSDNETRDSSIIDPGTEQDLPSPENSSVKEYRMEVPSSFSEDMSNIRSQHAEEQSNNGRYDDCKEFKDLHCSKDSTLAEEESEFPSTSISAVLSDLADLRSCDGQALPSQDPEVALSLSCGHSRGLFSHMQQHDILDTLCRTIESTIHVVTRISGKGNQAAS
Procedure, shortened: (§1)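 Triplicate samples of HEK293T lysate, 495 µg each, received fragment at 200 µM or vehicle for 3 h, followed by Biotin-Ahx-Ub-VS (0.5 µM final) for 1 h. After NeutrAvidin enrichment of labelled DUBs and LysC/trypsin digestion, peptides were run by diaPASEF LC-MS/MS. The values are average log2 fragment/vehicle ratios from global-median-normalised Spectronaut label-free quantities, tested by unpaired t-test on proteins having ≥2 unique peptides.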

[2] = target: T1, USP36 (UniProt Q9P275)
T1 sequence (whole entry): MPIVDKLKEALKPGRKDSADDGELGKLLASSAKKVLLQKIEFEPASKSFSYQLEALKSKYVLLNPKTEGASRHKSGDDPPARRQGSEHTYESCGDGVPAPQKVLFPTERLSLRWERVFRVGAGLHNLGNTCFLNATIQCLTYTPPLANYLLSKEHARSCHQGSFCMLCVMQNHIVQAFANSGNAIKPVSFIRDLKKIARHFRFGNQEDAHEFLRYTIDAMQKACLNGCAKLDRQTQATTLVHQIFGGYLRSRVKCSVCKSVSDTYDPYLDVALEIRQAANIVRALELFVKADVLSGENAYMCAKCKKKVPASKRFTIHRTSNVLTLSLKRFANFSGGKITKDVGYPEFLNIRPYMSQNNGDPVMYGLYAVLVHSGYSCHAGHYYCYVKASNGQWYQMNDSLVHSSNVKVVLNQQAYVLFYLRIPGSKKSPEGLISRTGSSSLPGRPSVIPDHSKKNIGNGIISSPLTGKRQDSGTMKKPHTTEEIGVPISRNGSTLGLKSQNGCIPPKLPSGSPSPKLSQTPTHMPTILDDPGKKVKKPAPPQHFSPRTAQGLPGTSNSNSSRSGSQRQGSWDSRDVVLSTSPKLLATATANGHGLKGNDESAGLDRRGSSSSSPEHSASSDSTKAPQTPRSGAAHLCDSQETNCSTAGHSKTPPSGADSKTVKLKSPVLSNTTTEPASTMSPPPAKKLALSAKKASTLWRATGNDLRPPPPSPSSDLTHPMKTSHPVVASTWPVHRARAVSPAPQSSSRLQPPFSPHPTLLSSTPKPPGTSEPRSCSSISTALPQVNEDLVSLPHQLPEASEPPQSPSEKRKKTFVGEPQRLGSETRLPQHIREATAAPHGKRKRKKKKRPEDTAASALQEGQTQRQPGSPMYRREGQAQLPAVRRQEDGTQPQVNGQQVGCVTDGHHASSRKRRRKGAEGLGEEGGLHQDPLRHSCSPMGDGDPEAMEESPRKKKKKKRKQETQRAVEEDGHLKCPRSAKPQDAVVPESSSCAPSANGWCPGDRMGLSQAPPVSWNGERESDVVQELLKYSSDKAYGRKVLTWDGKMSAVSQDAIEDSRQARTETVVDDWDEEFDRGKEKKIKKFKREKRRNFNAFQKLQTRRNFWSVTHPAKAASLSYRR
Procedure, shortened: as §1

[3] = target: T2, USP38 (UniProt Q8NB14)
T2 sequence (whole entry): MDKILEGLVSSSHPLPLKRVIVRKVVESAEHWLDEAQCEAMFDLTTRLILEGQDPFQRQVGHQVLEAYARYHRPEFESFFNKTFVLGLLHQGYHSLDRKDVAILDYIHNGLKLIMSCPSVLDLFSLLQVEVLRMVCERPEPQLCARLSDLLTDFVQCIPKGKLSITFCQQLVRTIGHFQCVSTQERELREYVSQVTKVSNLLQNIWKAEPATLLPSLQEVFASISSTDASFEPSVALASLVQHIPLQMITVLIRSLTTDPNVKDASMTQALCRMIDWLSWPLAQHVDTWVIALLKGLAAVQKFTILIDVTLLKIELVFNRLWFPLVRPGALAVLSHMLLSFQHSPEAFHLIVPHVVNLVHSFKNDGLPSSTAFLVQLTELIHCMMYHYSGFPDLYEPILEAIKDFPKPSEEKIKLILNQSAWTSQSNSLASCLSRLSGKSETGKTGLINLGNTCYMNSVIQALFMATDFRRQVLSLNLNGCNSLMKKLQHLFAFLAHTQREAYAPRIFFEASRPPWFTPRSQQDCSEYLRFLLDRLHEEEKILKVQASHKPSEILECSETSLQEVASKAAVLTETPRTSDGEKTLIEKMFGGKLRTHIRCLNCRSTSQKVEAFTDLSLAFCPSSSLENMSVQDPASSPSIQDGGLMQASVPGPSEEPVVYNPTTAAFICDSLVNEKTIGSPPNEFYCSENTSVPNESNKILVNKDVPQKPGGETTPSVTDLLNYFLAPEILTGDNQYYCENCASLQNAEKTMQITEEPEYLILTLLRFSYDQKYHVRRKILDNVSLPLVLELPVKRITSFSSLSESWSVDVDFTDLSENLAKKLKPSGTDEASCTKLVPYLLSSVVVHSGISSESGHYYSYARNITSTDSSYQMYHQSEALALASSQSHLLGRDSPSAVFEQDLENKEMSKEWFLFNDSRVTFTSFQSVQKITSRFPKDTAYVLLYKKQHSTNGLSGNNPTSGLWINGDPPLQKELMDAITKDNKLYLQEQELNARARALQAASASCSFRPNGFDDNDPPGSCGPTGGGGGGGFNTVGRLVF
Procedure, shortened: as §1

[4] = target: T3, USP39 (UniProt Q53GS9)
T3 sequence (whole entry): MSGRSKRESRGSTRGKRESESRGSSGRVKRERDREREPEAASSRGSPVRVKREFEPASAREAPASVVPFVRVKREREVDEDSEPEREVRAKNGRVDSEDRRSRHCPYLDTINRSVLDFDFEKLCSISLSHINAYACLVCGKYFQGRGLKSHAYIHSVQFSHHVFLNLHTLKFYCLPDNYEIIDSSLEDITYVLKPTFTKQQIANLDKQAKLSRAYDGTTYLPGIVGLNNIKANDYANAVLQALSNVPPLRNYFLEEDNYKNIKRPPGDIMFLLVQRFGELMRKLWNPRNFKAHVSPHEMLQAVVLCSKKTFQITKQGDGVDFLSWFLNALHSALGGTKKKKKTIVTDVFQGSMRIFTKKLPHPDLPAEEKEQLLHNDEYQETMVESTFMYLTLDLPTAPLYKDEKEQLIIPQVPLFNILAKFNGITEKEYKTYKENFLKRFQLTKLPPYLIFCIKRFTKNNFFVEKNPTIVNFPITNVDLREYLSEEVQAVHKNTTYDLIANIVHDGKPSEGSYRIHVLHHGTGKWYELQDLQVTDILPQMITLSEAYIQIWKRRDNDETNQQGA
Procedure, shortened: as §1

[5] = target: T4, USP4 (UniProt Q13107)
T4 sequence (whole entry): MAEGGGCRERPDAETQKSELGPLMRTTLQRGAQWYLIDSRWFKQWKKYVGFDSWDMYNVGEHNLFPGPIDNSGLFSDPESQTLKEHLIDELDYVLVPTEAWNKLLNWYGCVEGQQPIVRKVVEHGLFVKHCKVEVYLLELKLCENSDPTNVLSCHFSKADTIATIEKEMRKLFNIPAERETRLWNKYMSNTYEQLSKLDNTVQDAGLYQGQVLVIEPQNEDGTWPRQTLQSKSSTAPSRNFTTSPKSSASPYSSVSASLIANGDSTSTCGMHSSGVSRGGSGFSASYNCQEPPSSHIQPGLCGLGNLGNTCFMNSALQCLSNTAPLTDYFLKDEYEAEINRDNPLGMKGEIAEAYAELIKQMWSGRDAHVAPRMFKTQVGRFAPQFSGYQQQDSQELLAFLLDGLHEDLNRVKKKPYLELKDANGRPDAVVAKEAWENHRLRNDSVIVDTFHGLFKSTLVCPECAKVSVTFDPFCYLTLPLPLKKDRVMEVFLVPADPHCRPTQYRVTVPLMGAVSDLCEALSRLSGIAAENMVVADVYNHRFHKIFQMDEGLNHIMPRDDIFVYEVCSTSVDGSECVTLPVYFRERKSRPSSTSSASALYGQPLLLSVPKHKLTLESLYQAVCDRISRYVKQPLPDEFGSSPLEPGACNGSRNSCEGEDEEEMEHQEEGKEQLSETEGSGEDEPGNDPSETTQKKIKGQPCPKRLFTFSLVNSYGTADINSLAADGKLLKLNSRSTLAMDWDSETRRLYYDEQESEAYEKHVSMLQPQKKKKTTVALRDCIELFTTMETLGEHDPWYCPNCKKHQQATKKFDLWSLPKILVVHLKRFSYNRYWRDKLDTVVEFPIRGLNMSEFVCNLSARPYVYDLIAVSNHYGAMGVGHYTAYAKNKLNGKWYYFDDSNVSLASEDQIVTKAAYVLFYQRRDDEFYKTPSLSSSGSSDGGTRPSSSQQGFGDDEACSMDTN
Procedure, shortened: as §1

Measured: log2 ratio of Biotin-Ahx-Ub-VS probe labelling

CC(NC(=O)CCl)c1noc(Cc2ccccc2)n1 (stereo not given)
inactive: [1] -0.0517 | [2] -0.338 | [3] -0.21 | [4] -0.245 | [5] -0.142
